# Results from ChEMBL document CHEMBL1157539, “Thousands of chemical starting points for antimalarial lead identification” (Nature, 2010).
# System: HepG2
# Assay: GSK_TCMDC: Percent inhibition of human HepG2 cell line. Test compounds present at 10uM.
# Type: functional
row,SMILES,Inhibition
1,CCCCCCNc1cc(C)nc2ccc(OC)cc12.Cl,19%
2,COc1ccc(CCNC(=O)c2cc3c(=O)n4cccc(C)c4nc3n(C)c2=N)cc1,22%
3,CCOc1ccccc1C(=O)Nc1cccc(-c2nc3ncccn3c2C)c1,0%
4,CCc1c[nH]c2c(N(c3ccccc3)S(C)(=O)=O)cc(C(=O)N[C@@H](Cc3ccccc3)[C@H](O)CNC(C)(C)CCCC(C)C)cc12.O=CO,99%
5,Cc1ccc(Oc2ccccc2NC(=O)CCc2nc3ccccc3c(=O)[nH]2)cc1,3%
6,Brc1ccsc1-c1nc(NCCC(c2ccccc2)c2ccccc2)no1,17%
7,O=C(CSc1nc2ccccc2c(=O)n1C1CC1)Nc1cc(C(F)(F)F)ccc1Cl,5%
8,O=C(c1cccs1)N1N=C(c2cccs2)CC1c1cccc([N+](=O)[O-])c1 (stereo not given),5%
9,Br.Oc1ccc(CCNCCCCCCNCCc2ccc(-c3ccccc3)cc2)cc1O,72%
10,COCCCNC(=O)c1ccc(O)c(-c2cc(Cl)cc(Cl)c2)c1,22%
11,COc1ccc2nccc([C@@H](O)CN3CCC(NC(=O)Cn4nc(-c5ccc(C(F)(F)F)cc5)ccc4=O)CC3)c2c1,12%
12,CCc1nc(N)nc(N)c1-c1ccccc1,53%
13,CC(C)(C)CCOC(=O)N1CCc2c(cc(O)c(O)c2Cl)C(c2ccc(O)cc2)C1 (stereo not given),2%
14,COC(=O)c1ccc(C(=O)NCCCCN2CCC(c3ccc4c(c3OC)CCCC4)CC2)cc1-c1ccc(C(F)(F)F)cc1,24%
15,Cc1cccc2nc(-c3cccc(-c4ccc(CNCc5cccc(N)c5)cc4)c3)[nH]c12.O=C(O)C(F)(F)F,19%
